# Measurements published in the supplement of paper PMC8728848.
# This is one part of a sample in which the strongest signals are shown more often than they occur.
# B1: PX9937I-bfa-538-26-538 (Bacteroides fragilis) (protein)
# chain: DKLDLSPIDYYGSGSYWKTEAQATAYIDGIHKHLRDAAWQHTITFGELRGGRFITGASSDGMGVSNGDIILQNFDETHTGVSKFGDLFGRITNLNLFIARVTDATYLSDEMKNFYLGEVYGLRAFYYFDLYRIYGGVPLRLTADVVEGVIDPNKLYMARSTPKEVMTQIKSDLNKSMEYFGNMNDFDPYKRGKKVYWSKAATECLMGEVYLWTSKVTTGDDVANPADLTIAKTHLESVLNNYNLKMLDDFSQVFNAKNKANDEIIFAIRFLEGEATNSNGTFTYNVGTGSTKNRYQANGEVFGDALDIQNTGNQTYEYNKAVYQNFDDADTRKEATFIASYNKDGKTGELSLYGTHVRKNIGYVNAQGARVYCGDYIFYRLPWVYLTLAEIANMEGDNAAVAKYINLVRKRAYGNAWDETLYAYPETADFTTNELAILHEKDKEFIQEGQRWWDLRRMTLTKGGTPLVFCKEGSLLGDAPILNKSTEAHKLLWPIEKTMLNKDPALEQTPGYK
# How the values were obtained:
# Assay in all cases: glycan array binding signal (z-score within array); higher = stronger binding
# Conditions in all cases: glycan notation: IUPAC condensed, linker removed
# [1] = biological target: Fuc(a1-2)Gal(b1-3)GlcNAc(b1-2)Man(a1-3)[Fuc(a1-2)Gal(b1-3)GlcNAc(b1-2)Man(a1-6)]Man(b1-4)GlcNAc(b1-4)GlcNAc
# How it was run: (§1)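 Glycan array binding is given as a within-array Z-score, which can be read as non-binding when negative. The arrays, 3228 of them, came from the Consortium for Functional Glycomics database and were retained only where the protein sequence was available. Z-scores were averaged across arrays of the same protein sequence at different concentrations or buffers and across linkers.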
# [2] = biological target: Fuc(a1-2)Gal(b1-4)GlcNAc(b1-2)Man(a1-3)[Fuc(a1-2)Gal(b1-4)GlcNAc(b1-2)Man(a1-6)]Man(b1-4)GlcNAc(b1-4)GlcNAc
# How it was run: as §1
# [3] = biological target: Fuc(a1-2)Gal(b1-4)GlcNAc(b1-2)Man(a1-3)[Fuc(a1-2)Gal(b1-4)GlcNAc(b1-2)Man(a1-6)]Man(b1-4)GlcNAc(b1-4)[Fuc(a1-6)]GlcNAc
# How it was run: as §1
# [4] = biological target: Fuc(a1-2)Gal(b1-4)GlcNAc(b1-2)[Fuc(a1-2)Gal(b1-4)GlcNAc(b1-4)]Man(a1-3)[Fuc(a1-2)Gal(b1-4)GlcNAc(b1-2)Man(a1-6)]Man(b1-4)GlcNAc(b1-4)GlcNAc
# How it was run: as §1
# [5] = biological target: Fuc(a1-2)Gal(b1-4)[Fuc(a1-3)]GlcNAc
# How it was run: as §1
# [6] = biological target: Fuc(a1-2)Gal6S(b1-4)Glc6S
# How it was run: as §1
# [7] = biological target: Fuc(a1-2)[Gal(a1-3)]Gal(b1-4)GlcNAc(b1-3)[Fuc(a1-2)[Gal(a1-3)]Gal(b1-4)GlcNAc(b1-6)]GalNAc
# How it was run: as §1
# [8] = biological target: Fuc(a1-2)[GalNAc(a1-3)]Gal(b1-4)GlcNAc(b1-3)GalNAc
# How it was run: as §1
# [9] = biological target: Fuc(a1-2)[GalNAc(a1-4)]Gal(b1-4)GlcNAc
# How it was run: as §1
# [10] = biological target: Fuc(a1-3)[Gal(b1-4)]GlcNAc(b1-2)Man(a1-3)[Fuc(a1-3)[Gal(b1-4)]GlcNAc(b1-2)Man(a1-6)]Man(b1-4)GlcNAc(b1-4)GlcNAc
# How it was run: as §1
# Gal(a1-3)Gal(b1-3)GlcNAc = biological target: Gal(a1-3)Gal(b1-3)GlcNAc
# How it was run: as §1
# [11] = biological target: Gal(a1-3)Gal(b1-3)GlcNAc(b1-2)Man(a1-3)[Gal(a1-3)Gal(b1-3)GlcNAc(b1-2)Man(a1-6)]Man(b1-4)GlcNAc(b1-4)GlcNAc
# How it was run: as §1
# [12] = biological target: Gal(a1-3)Gal(b1-3)GlcNAc(b1-6)GalNAc
# How it was run: as §1
# [13] = biological target: Gal(a1-3)Gal(b1-3)[Fuc(a1-4)]GlcNAc(b1-2)Man(a1-3)[Gal(a1-3)Gal(b1-3)[Fuc(a1-4)]GlcNAc(b1-2)Man(a1-6)]Man(b1-4)GlcNAc(b1-4)GlcNAc
# How it was run: as §1
# Gal(a1-3)Gal(b1-4)GlcNAc = biological target: Gal(a1-3)Gal(b1-4)GlcNAc
# How it was run: as §1
# [14] = biological target: Gal(a1-3)Gal(b1-4)GlcNAc(b1-3)GalNAc
# How it was run: as §1
# [15] = biological target: Gal(a1-4)Gal(b1-3)GlcNAc(b1-2)Man(a1-3)[Gal(a1-4)Gal(b1-3)GlcNAc(b1-2)Man(a1-6)]Man(b1-4)GlcNAc(b1-4)GlcNAc
# How it was run: as §1
# [16] = biological target: Gal(b1-3)GalNAc(a1-3)[Fuc(a1-2)]Gal(b1-4)GlcNAc
# How it was run: as §1
# [17] = biological target: Gal(b1-3)GalNAc(b1-4)[Neu5Ac(a2-3)]Gal(b1-4)Glc
# How it was run: as §1
# [18] = biological target: Gal(b1-3)GlcNAc(b1-3)Gal(b1-4)GlcNAc(b1-3)Gal(b1-4)GlcNAc(b1-2)[Gal(b1-3)GlcNAc(b1-3)Gal(b1-4)GlcNAc(b1-3)Gal(b1-4)GlcNAc(b1-6)]Man(a1-6)[Gal(b1-3)GlcNAc(b1-3)Gal(b1-4)GlcNAc(b1-3)Gal(b1-4)GlcNAc(b1-2)Man(a1-3)]Man(b1-4)GlcNAc(b1-4)[Fuc(a1-6)]GlcNAc
# How it was run: as §1
# [19] = biological target: Gal(b1-3)[Fuc(a1-4)]GlcNAc(b1-6)GalNAc
# How it was run: as §1
# [20] = biological target: Gal(b1-3)[Neu5Ac(b2-6)]GalNAc
# How it was run: as §1
# [21] = biological target: Gal(b1-4)GlcNAc(b1-2)Man(a1-3)[Gal(b1-4)GlcNAc(b1-2)Man(a1-6)][Gal(b1-4)GlcNAc(b1-4)]Man(b1-4)GlcNAc(b1-4)[Fuc(a1-6)]GlcNAc
# How it was run: as §1
# [22] = biological target: Gal(b1-4)GlcNAc(b1-3)Gal(b1-4)Glc
# How it was run: as §1
# [23] = biological target: Gal(b1-4)GlcNAc(b1-3)Gal(b1-4)GlcNAc(b1-3)Gal(b1-4)GlcNAc(b1-2)Man(a1-3)[Gal(b1-4)GlcNAc(b1-3)Gal(b1-4)GlcNAc(b1-3)Gal(b1-4)GlcNAc(b1-2)Man(a1-6)]Man(b1-4)GlcNAc(b1-4)GlcNAc
# How it was run: as §1
# [24] = biological target: Gal(b1-4)GlcNAc(b1-3)Gal(b1-4)GlcNAc(b1-3)Gal(b1-4)GlcNAc(b1-3)Gal(b1-4)GlcNAc(b1-2)Man(a1-3)[Gal(b1-4)GlcNAc(b1-3)Gal(b1-4)GlcNAc(b1-3)Gal(b1-4)GlcNAc(b1-3)Gal(b1-4)GlcNAc(b1-2)Man(a1-6)]Man(b1-4)GlcNAc(b1-4)GlcNAc
# How it was run: as §1
# [25] = biological target: Gal(b1-4)GlcNAc(b1-3)Gal(b1-4)GlcNAc(b1-3)Gal(b1-4)GlcNAc(b1-3)Gal(b1-4)GlcNAc(b1-3)Gal(b1-4)GlcNAc(b1-2)Man(a1-3)[Gal(b1-4)GlcNAc(b1-3)Gal(b1-4)GlcNAc(b1-3)Gal(b1-4)GlcNAc(b1-3)Gal(b1-4)GlcNAc(b1-3)Gal(b1-4)GlcNAc(b1-2)Man(a1-6)]Man(b1-4)GlcNAc(b1-4)GlcNAc
# How it was run: as §1
# [26] = biological target: Gal(b1-4)GlcNAc(b1-3)Gal(b1-4)GlcNAc(b1-6)[Gal(b1-3)]GalNAc
# How it was run: as §1
# [27] = biological target: Gal(b1-4)GlcNAc(b1-6)[Gal(b1-3)]GalNAc
# How it was run: as §1
# Gal3S4S(b1-4)GlcNAc = biological target: Gal3S4S(b1-4)GlcNAc
# How it was run: as §1
binder,measurement,setting,value
B1,glycan array binding signal (z-score),[1],5.41
same,glycan array binding signal (z-score),[2],3.93
same,glycan array binding signal (z-score),[3],1.57
same,glycan array binding signal (z-score),[4],1.02
same,glycan array binding signal (z-score),[5],-0.821
same,glycan array binding signal (z-score),[6],2.55
same,glycan array binding signal (z-score),[7],-0.413
same,glycan array binding signal (z-score),[8],-0.541
same,glycan array binding signal (z-score),[9],1.66
same,glycan array binding signal (z-score),[10],3.92
same,glycan array binding signal (z-score),Gal(a1-3)Gal(b1-3)GlcNAc,0.142
same,glycan array binding signal (z-score),[11],0.317
same,glycan array binding signal (z-score),[12],0.142
same,glycan array binding signal (z-score),[13],3.11
same,glycan array binding signal (z-score),Gal(a1-3)Gal(b1-4)GlcNAc,-0.994
same,glycan array binding signal (z-score),[14],-1.27
same,glycan array binding signal (z-score),[15],4.73
same,glycan array binding signal (z-score),[16],-0.45
same,glycan array binding signal (z-score),[17],-0.928
same,glycan array binding signal (z-score),[18],2.69
same,glycan array binding signal (z-score),[19],2.39
same,glycan array binding signal (z-score),[20],-0.133
same,glycan array binding signal (z-score),[21],1.11
same,glycan array binding signal (z-score),[22],0.127
same,glycan array binding signal (z-score),[23],6.36
same,glycan array binding signal (z-score),[24],1.43
same,glycan array binding signal (z-score),[25],1.74
same,glycan array binding signal (z-score),[26],3.46
same,glycan array binding signal (z-score),[27],-0.735
same,glycan array binding signal (z-score),Gal3S4S(b1-4)GlcNAc,0.428
